In PubChem BioAssay:
Unmarked numbers belong to inactive results. The rule behind the calls is not given here.

Target: Pantothenate synthetase (Mycobacterium tuberculosis (strain ATCC 25618 / H37Rv)) (UniProt P9WIL5)
Assay: Recombinant Mtb pantothenate synthetase (PanC) inhibitors, coupled enzyme, confirmatory (AID 375);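 note: 0% = full reaction with vehicle and 100% = no enzyme background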
Details: coupled enzyme assay; at 10 µM, stronger effect = higher value

Chain of Pantothenate synthetase (Mycobacterium tuberculosis (strain ATCC 25618 / H37Rv)) (P9WIL5 whole entry, looked up): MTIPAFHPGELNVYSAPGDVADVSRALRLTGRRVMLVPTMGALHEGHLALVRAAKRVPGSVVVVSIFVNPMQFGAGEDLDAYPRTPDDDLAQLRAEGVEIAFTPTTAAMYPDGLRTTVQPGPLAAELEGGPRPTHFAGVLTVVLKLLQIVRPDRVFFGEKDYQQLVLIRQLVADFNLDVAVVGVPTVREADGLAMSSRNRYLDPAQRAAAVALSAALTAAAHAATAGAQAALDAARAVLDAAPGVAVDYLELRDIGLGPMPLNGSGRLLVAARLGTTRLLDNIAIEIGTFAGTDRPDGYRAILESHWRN

SMILES | inhibition [%]
Cc1nc2cccc(C(=O)NC3CCCCC3)c2o1 | 0
Cc1cc(NCCN2CCCCC2)n2c(nc3ccccc32)c1C#N | 14
CCN(CC)Cc1nc2c(c(=O)[nH]1)C1(CCCCC1)Cc1ccccc1-2 | 3
O=C(Nc1ccon1)c1csc2c1CCCC2 | 6
CC(=O)Nc1ccc(NC(=O)c2ccccc2F)cc1 | 0
Cc1ccc(NC(=O)c2oc3ccc(S(=O)(=O)N4CCOCC4)cc3c2C)cc1C | 3
COc1cccc(C2CC(c3c(Cl)cccc3Cl)n3nc(N)nc3N2)c1 (centres undefined) | 0
COc1cccc(CN2CCN(C(=O)c3ccco3)CC2)c1OC | 3
O=C(CCCN1CCC(O)(c2ccc(Cl)cc2)CC1)c1ccc(F)cc1 | 0
CC1(C)CC(=O)c2cnc(NCc3ccco3)nc2C1 | 0
CC(C)c1ccc(CNc2ccc(N3CCOCC3)cc2)cc1 | 2
O=C(c1cccs1)c1cn(CC(=O)N2CCc3ccccc3C2)c2ccccc12 | 2
CCOC(=O)C1CCN(CC(=O)Nc2c(C(=O)OC)[nH]c3ccc(Cl)cc23)CC1 | 5
CN(CCCNC(=O)c1cn(C)c2ccc(S(=O)(=O)N(C)C)cc2c1=O)c1ccccc1 | 4
O=C(NCc1ccco1)c1csc(Nc2ccccc2Cl)n1 | 0
COC(=O)c1ccc(-c2nn(C)c(=O)c3ccccc23)cc1 | 0
O=C(c1ccc(COc2c(F)c(F)c(F)c(F)c2F)o1)N1CCOCC1 | 4
CCOC(=O)N1CCC(NC(=O)CSCc2nc(-c3cccc(OC)c3)oc2C)CC1 | 0
COc1cc2c3c(c1)/C(=C1/SC(NC(C)=O)=NC1=O)C(=O)N3C(C)(C)C=C2C | 0
